Experimental data taken from PubChem BioAssay (Tox21).
Values joined by “and” are separate entries in the source; they are usually repeats but may differ in a detail not shown here. Equal entries are not always repeated. Results filed as inconclusive are left out. A call without a number means that no potency is given here. Where a structure was tested more than once in an assay, its records may differ in their call. Active and inactive are the calls of the source. The call rests on the fitted dose curve; in most records, active means well fitted cell-killing curve with a large enough effect in the repeat runs; inconclusive means weak or mixed curves, or effect the other way; inactive means flat fitted curve, though single readings scatter.

Assay: Human pregnane X receptor (PXR) small molecule agonists, qHTS cell viability counter screen (AID 1346977); further: nearly all actives have a fitted effect of over 50% in size
Conditions: PXR-Luc HepG2 viability, CellTiter-Fluor, 24 h; series mostly up to 92.4 µM
From the text: U.S. Tox21 Program National Center for Advancing Translational Sciences [NCATS] NIH Chemical Genomics Center [NCGC] U.S. Environmental Protection Agency [EPA] National Institutes of Environmental Health Sciences [NIEHS] National Toxicology Program [NTP] U.S. Food and Drug Administration [FDA] Tox21 Assay Overview: The human pregnane X receptor (hPXR) regulates the expression of several drug metabolizing enzymes and induction of these proteins is a major mechanism for developing drug resistance in cancer. One such key enzyme catalyzing the drug metabolism is cytochrome P450 3A4 (CYP3A4). Changes in CYP3A4 expression affect drug metabolism, thereby reducing the therapeutic efficacy and altering toxicological response to a drug and which finally causes adverse drug interaction. To screen Tox21 libraries for compounds that activate hPXR-mediated CYP3A4 gene expression, PXR-Luc HepG2 cells were used. Also cytotoxicity of the compounds was tested in parallel by measuring the cell viability using CellTiter-Fluor assay system in the same wells.
Tox21 Assay Protocol Summary: PXR-Luc HepG2 cells were dispensed at 2,000 per well in 5uL of assay medium containing 5% charcoal-stripped FBS into white solid bottom 1536-well plates (Corning Life Sciences, Corning, NY) using a Multidrop Combi (Thermo Scientific, Waltham, MA) dispenser. The assay plates were incubated at 37 C and 5% CO2 for 5hr, and then 23nL of compounds dissolved in DMSO and positive control were transferred using a Pintool station (Wako, San Diego, CA). The assay plates were incubated at 37C and 5% CO2 for 24hr. For cytotoxicity read, after 23hr incubation at 37C, 1uL CellTiter-Fluor reagent (Promega Corporation, Madison, WI) was added to each well of the assay plates using Flying Reagent Dispenser (FRD, Aurora Discovery, San Diego, CA). After 1hr incubation at 37C and 5% CO2, the fluorescence signal was quantified using a ViewLux plate reader (PerkinElmer, Shelton, CT).
Potency means the concentration at half of the fitted maximal effect.

Compound | Potency
N[C@@H](Cc1c[nH]c2ccccc12)C(=O)O | inactive
CCCCCCCCCCCCCC(=O)OC(C)C | inactive
CC(C)Cc1ccc(C(C)C(=O)O)cc1 (stereo not given) | inactive
COc1ccccc1NC(=O)CC(C)=O | inactive
Cc1ccc(O)c(-n2nc3ccccc3n2)c1 | inactive
NC(=O)OCC(COC(N)=O)c1ccccc1 | inactive
C=CCOC(=O)CC(C)C | inactive
CC(C)(C)NCC(O)c1ccc(O)c(CO)c1 (stereo not given) | inactive
C[C@]12C[C@H](O)[C@H]3[C@@H](CCC4=CC(=O)CC[C@@]43C)[C@@H]1CC[C@@H]2C(=O)CO | inactive
CCCCCCCCCCCCCCCCCC(=O)OCC(O)CO (stereo not given) | inactive
C[C@]12C=CC(=O)C=C1CC[C@@H]1[C@@H]2C(=O)C[C@@]2(C)[C@H]1CC[C@]2(O)C(=O)CO | inactive
CC(C)(C)CC(C)(C)c1ccc(O)c(-n2nc3ccccc3n2)c1 | inactive
CC(C)CC(C)CC(O)CC(C)C (stereo not given) | inactive
O=C(O)Cc1cccc2ccccc12 | inactive
CCCCC/C(C=O)=C\c1ccccc1 | inactive
O=[N+]([O-])c1ccc(O)cc1 | 44.7 µM (active) and 48.6 µM (active)
CCCCOCCOCCSC#N | inactive
C#C[C@]1(O)CC[C@H]2[C@@H]3CCc4cc(O)ccc4[C@H]3CC[C@@]21C | inactive
NC(=O)N/N=C/c1ccc([N+](=O)[O-])o1 | inactive and 27.3 µM (active) and 26.6 µM (active)
COc1cc(O)c(C(=O)c2ccccc2)cc1S(=O)(=O)O | inactive

Compound | Potency
NC(=O)NO | inactive
C/C=C/c1ccc(O)c(OC)c1 | inactive
C=C(C)C(N)=O | inactive
C=C(C)OC(C)=O | inactive
CC(=O)Oc1ccccc1C(=O)O | inactive
COCC(C)N (stereo not given) | inactive
Cc1cccc(C)c1O | inactive
OCCCc1ccccc1 | inactive
C=CC(=O)NC(C)(C)CS(=O)(=O)O | inactive
CC(=O)CCC(C)C | inactive
NC(=O)N1c2ccccc2C=Cc2ccccc21 | inactive
COc1ccccc1O | inactive
CCN1CCCC1=O | inactive
CCn1cc(C(=O)O)c(=O)c2ccc(C)nc21 | inactive
Cc1c(N(C)CS(=O)(=O)O)c(=O)n(-c2ccccc2)n1C | inactive
COC(=O)C1CCC(C(=O)OC)CC1 (stereo not given) | inactive
CCN(CC)CCOC(=O)c1ccc(N)cc1 | inactive
C[C@]12CC[C@@H]3c4ccc(O)cc4CC[C@H]3[C@@H]1CCC2=O | inactive
CCc1cc(C(N)=S)ccn1 | inactive
COC1=CC(=O)C[C@@H](C)[C@]12Oc1c(Cl)c(OC)cc(OC)c1C2=O | inactive
